Screening data as filed in PubChem BioAssay.
In the library only some 5.9% were active in any assay of this set; here they are far more common.
AHR activator – activators of human aryl hydrocarbon receptor; P35869; AHR-responsive luciferase reporter cells, luminescence; activation, % at 5 µM; actives 2.5% (n = 320,000); AID 2796; in the data active = activation above about 47%;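 note: 0% = vehicle wells and 100% = reference agonist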
HSP90 refold inh – inhibitors of HSP90 luciferase refolding in rabbit reticulocyte lysate; luciferase refolding luminescence, 3 h; inhibition, % at 5.6 µM; actives 0.91% (n = 290,000);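 active = inhibition above the screen-wide mean plus 3 SD, computed separately per campaign, cut at about 16% in these data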;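 note: 0% = DMSO wells and 100% = 60 µM geldanamycin wells; inhibitors lower the luminescence because luciferase stays unfolded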
NR0B1 inh – inhibits human nuclear receptor DAX1; HEK293 Gal4-DAX1 luciferase reporter, luminescence; actives 0.99% (n = 340,000); AID 504766; P51843; inhibition, % at 6.75 µM;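 active = inhibition above the mean over all tested compounds plus 3 SD, cut at about 4.2% in these data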;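 note: 0% = DAX1-transfected cells with DMSO and 100% = empty-vector control cells with DMSO; inhibition shows as a rise in luminescence from relieved DAX1 repression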
Target sequence (P51843 207-470 limits assumed): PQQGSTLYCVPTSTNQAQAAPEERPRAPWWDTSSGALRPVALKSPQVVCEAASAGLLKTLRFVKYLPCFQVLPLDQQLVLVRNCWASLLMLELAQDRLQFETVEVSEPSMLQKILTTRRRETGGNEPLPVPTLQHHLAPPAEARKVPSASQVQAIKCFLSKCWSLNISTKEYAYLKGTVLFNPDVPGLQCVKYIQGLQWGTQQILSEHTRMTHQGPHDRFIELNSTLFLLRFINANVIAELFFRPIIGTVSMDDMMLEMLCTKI
HSF1 inhib – HSF1 inhibition; actives 0.77% (n = 300,000); AID 2098; activity change, negative = inhibition, % at 7.5 µM (by protocol); NIH3T3-HGL HSE-luciferase, MG132-induced, luminescence 8 h; stronger effect = lower value;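 active = more than half of replicate wells show activity change below -50%, luminescence cut by over half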;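 note: luciferase reports HSF-1 transcriptional activity via heat shock element; 0% = median of DMSO wells and -100% = zero luminescence signal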
GAA850 FXN act – frataxin GAA850 promoter activation; HEK293 lucGAA850 FXN promoter luciferase reporter, 24 h; percent of 10 µM SAHA response; activation, % at 6 µM; actives 0.56% (n = 360,000); AID 540364;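 active = activation above the average of all compounds screened plus 3 SD, cutoff fixed separately per campaign, cut at about 7.5% in these data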;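 note: 0% = DMSO wells and 100% = 10 µM SAHA wells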
HSF-1 act – increases HSF-1 driven luciferase reporter signal; NIH3T3-HGL HSF-1 luciferase reporter, MG132, 8 h; 100% = twice DMSO control signal; activation, % at 9 µM; actives 1.7% (n = 300,000); AID 504408;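 active = mean replicate activation of at least 50% with a set share of replicates each reaching 50%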;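 note: 0% = median of the neutral control wells and 100% = twice that signal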
GAA30 FXN cntr – counter-screen for GAA850 frataxin promoter activators: GAA30 promoter activation. shares compounds with GAA850 FXN act. HEK293 lucGAA30 FXN promoter luciferase, 24 h; DMSO = 0%, 5 µM ipriflavone = 100%. activation, % at 6 µM. actives 66% (n = 1,900). AID 588350;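 active = mean activation above the mean of solvent-only control wells plus 3 SD, cut at about 22% in these data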;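 note: counterscreen of GAA850 promoter hits where activity marks nonselective or luminescence artifacts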
GAA850 confirm – GAA850 FXN promoter activation confirmation; shares compounds with GAA850 FXN act; HEK293 lucGAA850 FXN promoter luciferase reporter, 24 h; 100% = activation by SAHA; activation, % at 6 µM; actives 86% (n = 1,900); AID 588351;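 active = mean activation above a set limit taken from the primary screen, cut at about 8% in these data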;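 note: 0% = DMSO wells and 100% = 10 µM SAHA wells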
An asterisk follows results filed as active; . = no result shown.

SMILES	AHR activator	HSP90 refold inh	NR0B1 inh	HSF1 inhib	GAA850 FXN act	HSF-1 act	GAA30 FXN cntr	GAA850 confirm
COc1ccc(S(=O)(=O)N2CCN(c3nc(-c4cccnc4)nc4ccccc34)CC2)cc1	3	.	0	.	-1	.	.	.
Nc1c(Cl)c(Cl)nc(C(=O)OCC(=O)NC2CCCCC2)c1Cl	29	0	0	-8	1	-5	.	.
Cc1c(C(=O)Nc2ccccc2)csc1-c1ccccc1	-5	2	0	28	8.5*	61*	113*	29*
O=C1CN(C(=O)COc2ccc([N+](=O)[O-])cc2Cl)c2ccccc2N1	-1	.	2	.	2	.	.	.
O=C(COc1ccc(-n2cnnn2)cc1)Nc1cc(Cl)cc(Cl)c1	.	.	-1	.	3	.	.	.
CC(C)Cc1cc(-c2ccco2)c(C#N)c(N)n1	-3	-2	1	4	8.2*	19	15	18*
Cc1cccc(N2C(=O)N3[C@H](c4ccc(Br)cc4)[C@@H]4C(=O)N(C(C)(C)C)C(=O)[C@@H]4[C@]3(C)C2=O)c1	2	1	1	0	14*	0	28*	16*
O=[N+]([O-])c1c(Nc2ccccc2O)cc(Cl)c2nonc12	.	3	-2	150	11*	207*	-79	-8
COc1ccc(S(=O)(=O)N2CCOCC2)cc1NC(=O)C1CC1	-1	.	0	.	0	.	.	.
Cc1cnc(N=Nc2ccccc2)[nH]1	.	.	1	.	7.7*	.	101*	28*
CCOC(=O)c1c(-c2ccccc2)c[nH]c1C	.	.	2	.	4	.	.	.
O=[N+]([O-])c1ccc(S(=O)(=O)c2cccc(C(F)(F)F)c2)nc1	-1	.	-2	-95*	14*	-95	-113	-34
Cn1c(SCc2ccccc2)nc(N)c(N=O)c1=O	-2	.	.	.	11*	.	-10	19*
CC(=O)c1ccc(NC(=O)Nc2ccc3c(c2)nc(C)n3C)cc1	-5	2	0	15	5	37	.	.
Cc1ccc(S(=O)(=O)N2CCN(c3ccccc3)CC2)s1	-1	.	1	.	2	.	.	.
CC[C@@]1(C(=O)OC)N[C@H](CN(C)C(=O)Nc2ccccc2)[C@@H]2C(=O)N(Cc3ccccc3)C(=O)[C@@H]21	2	.	1	.	12*	.	16	7
COc1ccc(Nc2ccc3c(c2)=NC2(CCCCC2)[N+]=3[O-])cc1	10	2	-2	58	17*	79*	50*	106*
CCN1C(=O)/C(=C\N(C)C)S/C1=N\S(=O)(=O)c1ccc(C)cc1	0	-3	2	0	0	3	.	.
Cc1sc(NC(=O)C2C3CCC(O3)C2C(=O)O)nc1-c1ccc(CC(C)C)cc1 (stereo not given)	4	8	2	8	13*	1	62*	26*
COc1ccccc1Nc1nc(-c2cccs2)cs1	43	-3	0	5	10*	-1	126*	40*
CC(=O)Nc1ccc(C(=O)N2CCCCC2c2cc(C(=O)NCc3cccnc3)no2)cc1 (stereo not given)	.	.	.	.	-1	.	.	.
CSc1ncc(C(=O)Nc2cccc(C)c2C)c(C)n1	.	4	-1	-3	2	5	.	.
C=C(C)CSc1nncn1/N=C/c1ccc(OC)cc1	36	0	2	1	11*	28	102*	34*
CCN(CC(=O)NCc1cccs1)C(=O)c1cc(Br)ccc1O	0	.	1	.	-1	.	.	.
O=[N+]([O-])c1ccccc1Nc1nc(-c2cccnc2)cs1	52*	-4	1	11	9.1*	18	87*	26*
CCOC(=O)c1ccc(NC(=O)c2nc(S(=O)(=O)Cc3ccccc3)ncc2Cl)cc1	3	3	0	-23	16*	-33	-40	-27
Cc1csc(NC(=O)c2cccnc2Cl)n1	22	.	3	11	4	13	.	.
